Assay in all cases: PBM binding z-score (relative to random genomic background probes); higher = stronger binding; sequences stand for … in GC…GCGATTGACAGCGTAGAATGAAGG
The test system of test [1] is PPARg:RXRa DBDmut IVT, anti-RXR (DBD mutation: RXRa K156A/R161A, NR concentration 270 nM, RXRa partner concentration 90 nM). An outline of the steps: (§1)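 Probes were double-stranded and carried 34-nt variable regions with direct-repeat seeds, single-nucleotide variants, half-site ablations and random human genomic background sequences, printed on custom Agilent 4×180K protein-binding microarrays. Arrays were incubated 1 h with ligand-free nuclear receptor dimers in PBS pH 7.4, 2% milk, 0.02% Triton X-100, 1 mM DTT, 0.2 mg/mL BSA and 0.4 mg/ml salmon testes DNA. Antibodies against each partner (one per run) detected binding, and scanned fluorescence was regression-normalized. Binding z-scores use the random background probes as reference.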

Test [2] concerns PPARg:RXRa IVT, anti-PPARg (NR concentration 270 nM, RXRa partner concentration 90 nM). The method, boiled down:
as §1

For test [3], the system named is PPARg DBDmut:RXRa IVT, anti-PPARg (DBD mutation: PPARg1 K132A/R137A, NR concentration 270 nM, RXRa partner concentration 90 nM). An outline of the steps: as §1
The subject of test [4] is PPARg DBDmut IVT, anti-PPARg (DBD mutation: PPARg1 K132A/R137A, NR concentration 270 nM). The method, boiled down:
as §1

In test [5] the test system is PPARg homodimer (NR concentration 180 nM). The method, boiled down: as §1
The subject of test [6] is PXR:RXRa (NR concentration 270 nM, RXRa partner concentration 90 nM). The method, boiled down:
as §1

In test [7] the test system is PXR homodimer (NR concentration 270 nM). The method, boiled down:
as §1

Test [8] deals with RARa:RXR (NR concentration 270 nM, RXRa partner concentration 90 nM). An outline of the steps:
as §1

The test system of test [9] is RARa homodimer (NR concentration 270 nM). The method, boiled down:
as §1

Test [10] relates to RARb:RXRa (NR concentration 270 nM, RXRa partner concentration 90 nM). An outline of the steps:
as §1

Test [11] relates to RARb homodimer (NR concentration 270 nM). The method, boiled down:
as §1

Test [12] has as its system RARg:RXRa (NR concentration 270 nM, RXRa partner concentration 90 nM). An outline of the steps:
as §1

Test [13] deals with RARg homodimer (NR concentration 270 nM). The method, boiled down:
as §1

Test [14] has as its system RXRa DBDmut IVT, anti-RXR (DBD mutation: RXRa K156A/R161A, NR concentration 90 nM). An outline of the steps:
as §1

Test [15] relates to RXRa homodimer (NR concentration 180 nM). The method, boiled down:
as §1

The subject of test [16] is THRa:RXRa (NR concentration 90 nM, RXRa partner concentration 90 nM). The method, boiled down: as §1
The test system of test [17] is THRa homodimer (NR concentration 90 nM). The method, boiled down: as §1
Test [18] deals with VDR homodimer (NR concentration 270 nM). An outline of the steps: as §1

With CCTAATTGGTCAGGAGGTCACACACCGGATATGA, the PBM binding z-score was 1.64 in [1]; 3.67 in test [2]; 0.824 in [3]; 0.695 in [4]; 3.7 in test [5]; 4.19 in test [6]. For the same sequence, the PBM binding z-score in [7] turned out to be 1.4; in [8], 4.5; in [9] it was 2.15; in test [10], 3.87; in test [11] it was 4.46; in test [12], 4.97. Further, the PBM binding z-score in [13] was found to be 4.47; in test [14], 1.33; in test [15] it was 4.88; in [16] it was 3.69; in [17], 2.45; in test [18], 2.62.
With ACTAGCAGGCCAAGGGGCACTCAAGATTAGTCCG, the PBM binding z-score in [1] was 0.959; in [2], 1.41; in test [3], 0.105; in test [4], -0.646; in test [5], -0.02; in [6], -0.175. Also, the PBM binding z-score in test [7] is -0.332; in test [8], -0.0268; in test [9], -0.844; in test [10] it was 1.09; in test [11], 0.873; in [12] it was 0.423. The PBM binding z-score in test [13] was 0.766; in test [14] it was -0.00995; in test [15], 0.366; in [16], 0.0441; in test [17], -0.582; in [18], 0.169.
Take CGTCCAAGGTCAAGGTCAGTGGAAGAGACTCGAA: the PBM binding z-score in [1] is 3.54; in test [2] it was 4.55; in test [3], 0.113; in test [4], -0.109; in test [5] it was 3.84; in test [6], 4.68. Also, the PBM binding z-score is 1.08 in test [7]; 4.79 in [8]; 0.944 in [9]; 5.61 in test [10]; 5.13 in [11]; 6.64 in [12]. Also, the PBM binding z-score was determined as 7.58 in test [13]; 3.79 in test [14]; 6.05 in test [15]; 4.21 in [16]; 3.67 in test [17]; 3.15 in test [18].
As for CAAACTAGGGCAAGAGGTCAAAGTCCGCTTCCCG, the PBM binding z-score in [1] is 6.91; in test [2] it was 7.47; in [3], 1.69; in test [4] it was 0.0985; in test [5] it was 3; in [6], 5.35. For the same sequence, the PBM binding z-score in [7] is 1.49; in test [8], 5.98; in test [9] it was 1.61; in [10] it was 4.51; in test [11], 5.19; in [12], 6.21. The PBM binding z-score in test [13] worked out at 5.15; in [14], 1.74; in [15], 6.17; in test [16], 3.87; in test [17], 1.23; in test [18], 3.3.
As for CTCGAAAGGTCGGTTGAGGAGAGTATACGGATAA, the PBM binding z-score was -0.459 in [1]; 0.102 in [2]; 1.01 in test [3]; -0.0822 in test [4]; 0.421 in test [5]; 1.09 in [6]. Further, the PBM binding z-score in test [7] is 0.356; in test [8], 2.15; in [9] it was -0.00538; in test [10], 2.87; in test [11] it was 1.66; in [12] it was 2.45. For the same sequence, the PBM binding z-score in test [13] is 2.43; in [14] it was 0.577; in [15], 1.74; in test [16], 4.2; in [17], -0.262; in test [18], 0.602.
As for GGAACGAGGGCATGTTGATAGCAGAGTTTGATGG, the PBM binding z-score in test [1] was 2.6; in [2], 1.79; in test [3], 0.588; in test [4], -0.313; in [5] it was 0.877; in [6] it was 0.633. Also, the PBM binding z-score came out at 0.542 in test [7]; 0.117 in test [8]; 0.262 in test [9]; 1.81 in test [10]; 1.11 in [11]; 0.813 in test [12]. The PBM binding z-score in [13] was determined as 1.38; in test [14], 2.25; in test [15] it was 0.438; in test [16], 1.1; in test [17], 0.428; in [18], 1.6.
On to TCGAGAAGGTTACCAATGGGGCATTCAGCTTTCT, for which the PBM binding z-score was 1.39 in test [1]; 0.663 in test [2]; -1.15 in test [3]; -0.173 in test [4]; 0.132 in test [5]; 0.773 in test [6]. In addition, the PBM binding z-score in [7] is -1; in test [8], 1.49; in test [9], -0.803; in test [10], 2.26; in [11], 1.48; in [12] it was 3.02. In addition, the PBM binding z-score in test [13] was 1.19; in [14], 0.529; in test [15] it was 1.86; in test [16], 0.779; in test [17], -0.839; in test [18], -0.528.
For GCATATAGGTAGTACAAGGTGAAAGTCCGATTGT, the PBM binding z-score was 0.709 in [1]; 1.04 in test [2]; 0.664 in test [3]; 0.977 in [4]; -0.146 in test [5]; 0.403 in test [6]. Moreover, the PBM binding z-score in test [7] amounted to 0.176; in [8] it was 0.66; in [9] it was 0.249; in [10], 0.368; in test [11], 0.817; in test [12], 0.404. The PBM binding z-score was found to be 0.395 in test [13]; 0.422 in test [14]; 0.53 in [15]; 3.23 in [16]; 1.02 in test [17]; 0.0912 in test [18].
